Screening results from PubChem BioAssay.
TexasRed autofl = compounds fluorescent in Texas Red spectral region; AID 587; actives 0.06% (n = 59,000); Compound fluorescence, Texas Red channel, 547/618 nm; hits give high values; max dye-equivalent concentration, M; in the data active means max dye-equivalent concentration above about 10 nM; inconclusive means between about 1.1 nM and that limit
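Texas Red-region profiling: compounds in 100 mM Tris pH 8.0 were read at 547/618 nm after 15 min at room temperature. Intensities were normalized against a six-point Texas Red standard series to give dye-equivalent concentration.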
Fluorescein fluor = fluorescein region autofluorescence | Compound autofluorescence, 480/540 nm, fluorescein-equivalent; hits give high values | max fluorescein-equivalent concentration, M | actives 0.91% (n = 59,000) | AID 593; in the data active means max fluorescein-equivalent concentration above about 10 nM; inconclusive means between about 1.1 nM and that limit
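Autofluorescence profiling; 100 mM Tris, pH 8.0; incubation 15 min at RT; ex/em 480/540 nm; result as fluorescein-equivalent concentration.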
A488 fluor = compound autofluorescence in A488 spectral region | compound autofluorescence, A488 spectral region, dye equivalency; Compound Type: qHTS ECL - MLSMR | max dye equivalency, M | actives 0.1% (n = 59,000) | AID 591
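Intrinsic compound fluorescence is measured in 100 mM Tris buffer at pH 8.0 following 15 min incubation at room temperature. Intensities at 480 nm excitation/540 nm emission are calibrated to an on-plate A488 concentration series, giving dye-equivalent concentrations.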
Resorufin fluor = compounds fluorescent in resorufin spectral region. Compound fluorescence, resorufin region 547/598 nm, buffer; hits give high values. max dye-equivalent concentration, M. actives 0.04% (n = 59,000). AID 588
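Dye-equivalent concentration values derive from comparing each well's 547/598 nm fluorescence against resorufin standards included on every plate. Incubation was 15 min at room temperature in 100 mM Tris, pH 8.0.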
Rhodamine autofl = compound autofluorescence in rhodamine spectral region | Rhodamine-region fluorescence, 547/598 nm, Tris buffer; hits give high values | max dye-equivalent concentration, M | actives 0.05% (n = 59,000); in the data active means max dye-equivalent concentration above about 11 nM; inconclusive means between about 1.1 nM and that limit
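Intrinsic compound fluorescence, ex 547 / em 598 nm, CCD imager. Tris 100 mM pH 8.0; 15 min RT. Output = rhodamine dye-equivalent concentration at each compound concentration.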
A647 fluor = compound autofluorescence in A647 spectral region. max dye-equivalent concentration, M. AID 592. Compound fluorescence, A647 channel (570/671 nm), Tris buffer. 59,000 tested, under 10 active;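 further: values scaled relative to a standard on each plate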
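Buffer was dispensed, compounds and Alexa 647 standards were pin-transferred, and plates sat 15 min at room temperature. Intensity at 570/671 nm was then converted to dye-equivalent concentration using the plate's A647 standard curve.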
Active calls of the source: *; i = inactive; ? = inconclusive; ! = not confirmed by another sample. Only some compounds are listed: those with a hit (about 0.96% of all), similar ones and a draw of the others. Unless noted, how the calls were made is not given here.

SMILES	TexasRed autofl	Fluorescein fluor	A488 fluor	Resorufin fluor	Rhodamine autofl	A647 fluor
CC1CC=C2C(C#N)=C(N)C(C#N)(C#N)C(c3cccs3)C2C1 (configuration not stated)	i	2.7e-08M*	i	i	i	2.4e-08
CC(=O)O[C@H]1CC[C@@]2(C)C(=CC[C@@H]3[C@H]4CC[C@@H]([C@H](C)C(=O)O)[C@]4(C)CC[C@H]32)C1	i	i	i	i	i	1.8e-08
CCN1C(=O)C2(C(C#N)=C(N)Oc3cc(C)oc(=O)c32)c2ccccc21 (configuration not stated)	?	i	i	i	i	4.3e-09
CCOC(=O)N1CCC(Nc2nc3ccccc3n3nnnc23)CC1	i	1.1e-08M*	i	i	i	4e-08
CCN1CCC(O)([C@H](C(=O)O)c2ccccc2)CC1	i	i	i	i	i	1e-09
C[C@@H]1C[C@@H]2[C@H]3CCC4=CC(=O)C=C[C@]4(C)[C@]3(Cl)[C@@H](O)C[C@@]2(C)[C@@]1(O)C(=O)CO	i	?	i	i	i	5.2e-08
CC(C)NC(=O)N1CCCC2(CCN(C(=O)c3ccncc3)CC2)C1	i	i	i	i	i	1.6e-09
COc1ccc(-c2ccc(-c3noc(-c4ccccc4OC)n3)c(OC)n2)cc1	i	2.8e-08M*	?	i	i	1e-09
Cc1sc2nc(CSc3nc4ccccc4c(=O)n3CCCN3CCOCC3)[nH]c(=O)c2c1C	i	3.4e-08M*	?	i	i	1e-09
CC(=O)[C@@H]1[C@@H]2C(=O)N(c3ccc(F)c(Cl)c3)C(=O)[C@@H]2C2c3ccccc3C=CN21 (some centres not stated)	?	3.3e-08M*	?	?	?	3.5e-08
Cn1ccnc1SCC(=O)c1cc2ccccc2o1	i	i	i	i	i	1e-09
CCN(CC)c1ccc2c(Cl)c(Br)c(=O)oc2c1	i	?	i	i	i	4e-08
CCCn1c(=C(C#N)C#N)s/c(=C2\C=Cc3ccccc3N2CC)c1=O	?	2.1e-08M*	i	?	?	9.4e-09
O=C(O)CCC/C=C\C[C@H]1[C@@H](/C=C\[C@@H](O)C2Cc3ccccc3C2)[C@H](F)C[C@H]1O	i	i	i	i	i	6.2e-09
CCN1CC=C2C(C1)C(c1ccc(Cl)s1)C(C#N)=C(N)C2(C#N)C#N (configuration not stated)	i	8.6e-08M*	?	i	i	1e-09
COc1ccc(CNc2ncncc2-c2ccoc2)c(OC)c1	i	?	i	i	i	4.5e-08
CCOC(=O)COn1c(=O)c(-c2cccs2)[n+]([O-])c2ccccc21	i	1.3e-08M*	i	i	i	2.9e-08
O=C(O)CCCCCC[C@@H]1C(=O)NC(=O)N1CC[C@@H](O)C1CCCCC1	i	i	i	i	i	1e-09
CCCOc1ccc(-c2nnc(-c3ccncc3)o2)cc1	i	?	i	i	i	5.9e-08
CN(C)CCCNc1cc(O)c2c(c1O)C(=O)c1ccccc1C2=O	4.6e-08M*	?	i	1.3e-08M*	1.8e-08M*	5e-09
C=CCOn1c(=O)c(-c2ccc(OC)cc2)[n+]([O-])c2ccccc21	?	i	i	i	i	1e-09
CCNc1cccc2c1C(=O)N(C)C2=O	i	2.7e-07M*	1.3e-08M*	i	i	5.1e-08
Cc1cccc(C)c1OC[C@@H](N)C(C)C	i	?	i	i	i	1e-09
NCCCc1ccc2oc3ccccc3c2c1	i	?	i	i	i	4e-08
COc1cc(O)c2c(O)c3c(c4c2c1[C@@]1(C4)C(C)=CCCC1(C)C)[C@H](O)[C@@]1(O)CC(=O)C(C(N)=O)=C(O)[C@]1(O)C3=O	i	2.1e-08M*	i	i	i	1e-09
SMILES	TexasRed autofl	Fluorescein fluor	A488 fluor	Resorufin fluor	Rhodamine autofl	A647 fluor
COc1ccc(C(=O)N2CCC3(CCN(C(=O)Nc4cccc(C#N)c4)CC3)CC2)cc1	i	i	i	i	i	2.9e-09
Nc1ccn([C@@H]2O[C@@H](CO)[C@@H](O)[C@H]2O)c(=O)n1	i	?	i	i	i	1e-08
CCN1C(=O)c2cccc3c(NC(=O)c4ccc5c(c4)OCCO5)ccc1c23	i	5.5e-08M*	?	i	i	2.6e-09
Oc1cc(O)cc(/C=C\c2ccc(O)c(O)c2)c1	i	?	i	i	i	1e-09
O=C(/C=C\c1ccc(O)c(O)c1)OCCc1ccccc1	i	?	i	i	i	4.1e-08
COC(=O)[C@H]1[C@@H]2C[C@H]3c4[nH]c5ccccc5c4CCN3C[C@@H]2CC[C@@H]1O	i	i	i	i	i	1.5e-09
CCc1cccc2c3c([nH]c12)[C@](CC)(CC(=O)O)OCC3	i	?	i	i	i	4.8e-08
CC(C)(C)OC(=O)N1CC=C2C(C#N)=C(N)C(C#N)(C#N)C(c3cccs3)C2C1 (configuration not stated)	i	1.8e-08M*	i	i	i	4.1e-08
CSc1c(C#N)c(N)c(C#N)c2c1COC(C)(C)C2	i	?	i	i	i	1e-09
NC(=O)N1c2ccccc2CC(=O)c2ccccc21	i	3.3e-08M*	?	i	i	1e-09
O=C(O)[C@@H]1CCCN1Cc1cc2ccccc2c2ccccc12	i	?	i	i	i	5.7e-08
C=CCn1c(=O)/c(=C/c2ccc(C)o2)s/c1=C(/C#N)C(=O)c1ccccc1	i	9.9e-08M*	?	i	i	2.2e-08
Cc1ccc(N2C(=O)[C@@H]3[C@H](C2=O)C2c4ccccc4C=CN2[C@@H]3C(=O)c2ccco2)cc1 (some centres not stated)	?	1.1e-08M*	i	i	i	1e-09
CCOC(=O)c1c(C)oc2c1c(/C=N/c1ccccn1)c(O)c1ccccc12	i	2.2e-08M*	i	i	i	1e-09
CCCCn1c(CN2CCN(C)CC2)nc2ccccc21	i	i	i	i	i	1e-09
Nc1nc(N)c2nn(-c3ccc(C(=O)O)cc3)nc2n1	?	i	i	i	i	2.6e-09
COc1cccc(NS(=O)(=O)c2ccc(S(=O)(=O)N3CCOCC3)cc2)c1	i	1.1e-08M*	i	i	i	4.6e-09
CSc1ccc(C2C(C#N)=C(N)Oc3c2ccc(=O)c2c(C)oc(C)c32)cc1 (configuration not stated)	i	?	i	i	i	7.5e-09
CCN(CC)c1ccc2cc(-c3nnc(-c4ccncc4)o3)c(=O)oc2c1	i	1e-06M*	4.8e-08M*	i	i	1.2e-08
